Source: PubChem BioAssay AID1159580 (chemical genetic matrix, 2015)
Several values for one entry are separate records, joined by “and”; a condition that tells them apart may be missing. Identical values can stand only once. Among all 5,500 compounds or so, about 2,000 (36%) were called active. Roughly 18% stayed inconclusive and do not appear here. Cut-off read from the data, not from the text of the source: active = normalized growth mostly below about 0.91 (no sharp cut-off); inconclusive = no clear call, values can overlap the other calls; inactive = mostly above about 0.92. Some of the results follow.

Test: chemical genetic growth profiling, strain panel (AID 1159580);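 note: tested at 20 µM; growth read once vehicle control cultures reached saturation at 30 °C; 1 = growth at the plate median or of vehicle wells; lower values mean less growth of the strain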
Conditions: S. cerevisiae deletion strains, growth OD

Measured: normalized growth

CN(C)CCOC(=O)COc1ccc(Cl)cc1
inactive: locus YAL013W, strain DEP1, active compounds read low 1.02 | locus YAL021C, strain ccr4, active compounds read low 0.955 | locus YAL026C, strain drs2, active compounds read low 0.968 | locus YAL030W, strain snc1, active compounds read low 0.973 | locus YAL040C, strain CLN3, active compounds read low 1.06 | locus YBL061C, strain skt5, active compounds read low 0.966 | locus YBR009C, strain hhf1, active compounds read low 0.984 | locus YBR021W, strain FUR4, active compounds read low 0.95 | locus YBR023C, strain chs3, active compounds read low 0.965 | locus YBR171W, strain sec66, active compounds read low 0.969 | locus YBR229C, strain ROT2, active compounds read low 1.01 | locus YBR231C, strain swc5, active compounds read low 0.96 | locus YBR279W, strain paf1, active compounds read low 0.987 | locus YCL011C, strain gbp2, active compounds read low 0.957 | locus YCL016C, strain dcc1, active compounds read low 0.969 | locus YCL029C, strain bik1, active compounds read low 1.04 | locus YCL061C, strain MRC1, active compounds read low 0.969 | locus YCL069W, strain vba3, active compounds read low 0.974 | locus YCR088W, strain abp1, active compounds read low 0.956 | locus YDL005C, strain med2, active compounds read low 0.972 | locus YDL035C, strain GPR1, active compounds read low 1.05 | locus YDL040C, strain nat1, active compounds read low 0.973 | locus YDL074C, strain BRE1, active compounds read low 1.05 | locus YDL101C, strain DUN1, active compounds read low 1.02 | locus YDL134C, strain PPH21, active compounds read low 1.01 | locus YDL185W, strain tfp1, active compounds read low 1.03 | locus YDL192W, strain arf1, active compounds read low 1.04 | locus YDR001C, strain nth1, active compounds read low 0.965 | locus YDR069C, strain doa4, active compounds read low 0.953 | locus YDR101C, strain arx1, active compounds read low 1.03 | locus YDR150W, strain NUM1, active compounds read low 1.03 | locus YDR159W, strain sac3, active compounds read low 0.944 | locus YDR162C, strain NBP2, active compounds read low 1.03 | locus YDR195W, strain ref2 1.02 | locus YDR297W, strain sur2, active compounds read low 0.963 | locus YDR318W, strain mcm21, active compounds read low 1.06 | locus YDR334W, strain swr1, active compounds read low 0.933 | locus YDR335W, strain msn5, active compounds read low 0.969 | locus YDR388W, active compounds read low 1.03 | locus YDR392W, strain spt3, active compounds read low 0.974 | locus YEL003W, strain gim4, active compounds read low 0.957 | locus YEL037C, strain rad23, active compounds read low 0.969 | locus YEL061C, strain CIN8 (second series), active compounds read low 0.972 | locus YEL061C, strain CIN8, active compounds read low 1.02 | locus YER002W, strain NOP16, active compounds read low 0.971 | locus YER015W, strain faa2, active compounds read low 0.972 | locus YER016W, strain bim1, active compounds read low 0.968 | locus YER110C, active compounds read low 1.05 | locus YER111C, strain swi4, active compounds read low 0.98 | locus YER155C, strain BEM2 (second series), active compounds read low 0.962 | locus YER155C, strain BEM2, active compounds read low 1.01 | locus YER167W, strain BCK2, active compounds read low 1.01 | locus YFR010W, strain ubp6, active compounds read low 0.965 | locus YGL078C, strain dbp3, active compounds read low 1.04 | locus YGL086W, strain mad1, active compounds read low 1.06 | locus YGL167C, strain pmr1, active compounds read low 0.968 | locus YGL173C, strain kem1, active compounds read low 0.975 | locus YGL227W, strain vid30, active compounds read low 0.965 | locus YGL240W, strain doc1, active compounds read low 0.967 | locus YGL248W, strain PDE1, active compounds read low 1.01 | locus YGL253W, strain hxk2, active compounds read low 0.968 | locus YGR078C, strain PAC10, active compounds read low 1.05 | locus YGR135W, strain pre9, active compounds read low 1.03 | locus YGR229C, strain SMI1, active compounds read low 1.06 | locus YGR252W, strain gcn5, active compounds read low 1.01 | locus YHR013C, strain ard1, active compounds read low 0.983 | locus YHR027C, strain rpn1, active compounds read low 0.96 | locus YHR030C, strain SLT2, active compounds read low 1.02 and 1.08 | locus YHR079C, strain IRE1 (second series), active compounds read low 1.03 | locus YHR079C, strain IRE1, active compounds read low 1.11 | locus YHR094C, strain hxt1, active compounds read low 1.02 | locus YHR129C, strain ARP1, active compounds read low 1.02 | locus YHR142W, strain chs7, active compounds read low 0.962 | locus YHR200W, strain rpn10, active compounds read low 1.06 | locus YIL066C, strain RNR3, active compounds read low 1.04 | locus YIL073C, strain SPO22, active compounds read low 1.08 | locus YIL125W, strain kgd1, active compounds read low 1.01 | locus YIR030C, strain dcg1, active compounds read low 1.03 | locus YJL092W, strain hpr5, active compounds read low 0.943 | locus YJL095W, strain BCK1 (second series), active compounds read low 0.965 | locus YJL095W, strain BCK1, active compounds read low 1.05 and 1.09 | locus YJL115W, strain asf1, active compounds read low 0.947 | locus YJL129C, strain trk1, active compounds read low 1 | locus YJL134W, strain LCB3, active compounds read low 1.01 | locus YJL154C, strain vps35, active compounds read low 0.971 | locus YJL164C, strain tpk1, active compounds read low 0.97 | locus YJL166W, strain qcr8, active compounds read low 0.981 | locus YJL168C, strain set2, active compounds read low 1.02 | locus YJL187C, strain SWE1 (second series), active compounds read low 1.04 | locus YJL187C, strain SWE1, active compounds read low 0.981 | locus YJR043C, strain POL32, active compounds read low 1.09 | locus YJR066W, strain TOR1, active compounds read low 0.974 | locus YJR075W, strain HOC1, active compounds read low 0.98
active: locus YDR137W, strain rgp1, active compounds read low 1.21 [resistant] | locus YDR502C, strain sam2, active compounds read low 1.09 [resistant]
